Only some compounds are listed: those with a hit (about 7.9% of all), similar ones and a draw of the others.
FMDV inh: High Throughput Screening for Foot and Mouth Disease Virus Antivirals; FMDV antiviral cell-based qHTS; Potency, µM (top dose mostly 57.9 µM), inactives show at the highest dose activity change, negative = inhibition, hits mostly inhibitors; hit rate 1.2% among 410,000; calls by dose curve; tested in HEK293T cells; also: read-out not given here; potency is read from the fitted curve at half-maximal effect; nearly all actives have a fitted effect of over 45% in size
HCMV inh: qHTS Assay for inhibitors of the human cytomegalovirus (HCMV) | activity change, negative = inhibition, % at 57.5 µM | HFF cells, HCMV-luciferase reporter, 72 h; active compounds read low | hit rate 4.5% among 410,000; in the data active = activity change below about -60%; inconclusive = no clear call, values can overlap the other calls; inactive = above about -39%
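Screen run at 2 compound doses on HFFs infected with reporter HCMV, MOI 1 PFU/cell. Luciferase activity from cell lysates at 72 h post infection gave inhibition relative to buffer-only and Salinomycin wells.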
Marburg entry inh: qHTS for inhibitors of binding or entry into cells for Marburg Virus; Marburg virus pseudotyped entry inhibition, cell reporter; Potency, µM (top dose mostly 37.8 µM), without a hit: at the top dose activity change, negative = inhibition, hits mostly inhibitors; hit rate 1.8% among 300,000; AID 540276, 2011; calls by dose curve; tested in HEK293 cells; also: potency is read from the fitted curve at half-maximal effect
Lassa entry inh: qHTS for Inhibitors of binding or entry into cells for Lassa Virus | Lassa virus pseudotype entry inhibition, cell reporter | hit rate 1.2% among 300,000 | AID 540256, 2011 | Potency, µM (doses to about 37.9 µM), for inactives: at the top dose activity change, negative = inhibition, usual class: inhibitors; calls by dose curve; tested in HEK293 cells; also: potency is read from the fitted curve at half-maximal effect; nearly all actives have a fitted effect of over 50% in size
HCV inhibitor: qHTS Assay for Inhibitors of Hepatitis C Virus (HCV); Huh7.5.1 HCVcc-Cre infection, luciferase reporter, 44 h; Potency, µM (top dose mostly 41.8 µM), for the others: top-dose activity change, negative = inhibition, hits mostly inhibitors; hit rate 3.4% among 340,000; active = well fitted inhibition curve with a large enough effect; inconclusive = small, poorly fitted or top-dose-only effect, or another doubt; inactive = no such curve, though single readings can be large or run the other way; also: potency is read from the fitted curve at half-maximal effect
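After 44 h co-culture of compound, cells and HCVcc-Cre (~0.5 moi), substrate is added for 15 min at room temperature and luciferase measured over 15 sec. Cells were seeded at 1,000/well and pre-cultured 4 h.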
Starred values were filed as active, the others as inactive; ? = inconclusive; · = not tested or not shown; ! = repeats disagree; [ ] = another dose, or the depositor's remark. % is scaled to controls: 0 for no effect and ±100 for the full control effect.

SMILES	FMDV inh	HCMV inh	Marburg entry inh	Lassa entry inh	HCV inhibitor
O=C(Nc1ccc(F)cc1)Nc1cc(OCC(F)(F)F)cc(OCC(F)(F)F)c1	-8.8%	-101.3*	8.91µM*	18.4µM*	?
Cc1ccc(Cc2c(-c3ccco3)nc3c(C)cc(Br)cn23)cc1	-28.8%	-101.7*	·	·	·
COc1ccc(CNc2nn3c(-c4cccc(C(=O)N(C)C)c4)cnc3s2)cc1	0.0%	-66.4*	·	·	·
COc1ccc(CN(Cc2ccc(C(=O)O)cc2)C(=S)Nc2ccc(C)cc2)cc1OC	-0.5%	-29.6	5.3%[46.1 µM]	6.9%[46.1 µM]	23.4%
CN1CCN(S(=O)(=O)c2cccc(C(=O)N(c3ccccn3)C3CCCCC3)c2)CC1	-1.2%	17.9	-9.7%	4.9%	-3.2%
O=C1CC(c2nc(-c3ccccc3)no2)CN1c1ccc2c(c1)OCCO2 (centres undefined)	-10.3%	-2.3	·	23.8%[46.1 µM]	·
COc1ccccc1-c1ccnc(-n2ncc(C(=O)NCc3ccncc3)c2C)n1	-6.9%	·	·	·	·
CCc1cc(=O)[nH]c(SCC(=O)N2CCC(Cc3ccccc3)CC2)n1	-13.6%	-22.5	1.1%	17.7%	4.3%
CCCCCOc1ccc(Br)cc1/C(C)=N/NC1=NCCN1	?	-92.1*	10µM*	?	6.31µM*
Oc1ccc(Oc2ncc(Cl)cc2Cl)cc1	-4.7%	13.3	-2.9%	1.0%	7.1%
COCCN1Cc2cccc(C(=O)Nc3ccc(Cl)cc3Cl)c2C1=O	-24.5%	3.1	6.7%[46.1 µM]	-1.7%[46.1 µM]	·
c1ccc(CSc2ncnc3ccccc23)cc1	6.9%	-30.7	?	-1.1%	?
Cc1c(C(=O)OCCOc2ccccc2)[nH]c2c1C(=O)CC(c1ccc(C(C)(C)C)cc1)C2 (centres undefined)	-24.7%	-1.7	6.2%[46.1 µM]	-18.0%[46.1 µM]	·
CCc1ccc(C(=O)CSc2nc(-c3ccccc3)nc3c2CCCC3)cc1	-13.4%	12.2	?	12.0%[46.1 µM]	·
Cc1ccc(C(=O)NCc2cccc(C(F)(F)F)c2)cc1S(=O)(=O)N1CCCCC1	?	-65.9*	-6.5%[46.1 µM]	-9.4%	?
CC(C)N(Cc1nc(-c2ccccc2)no1)C(=O)COc1ccccc1	-1.5%	-3.0	·	·	-10.2%
COc1ccc(CN2CCC3(CC2)c2ccccc2[C@@H](NC(=O)c2ccccc2)[C@@H]3O)cc1O	3.7%	·	·	·	·
O=C(Cc1ccccc1)c1ccccc1C(=O)N1CCCCC1	44.0%	13.8	?	1.1%	3.16µM*
Cc1ccc(-n2nnc(-c3nsc(NC(=O)c4cccc(Cl)c4)n3)c2C)cc1C	-24.9%	-26.2	·	-19.2%[46.1 µM]	·
CCN(c1ccccc1)S(=O)(=O)c1ccc(OC)c(NC(=O)Cn2cnc3c2c(=O)n(C)c(=O)n3C)c1	-12.8%	-30.5	12.1%[46.1 µM]	9.9%	-28.4%
Cc1[nH]c2ccccc2c1/C=N/NC(=O)c1cccc(F)c1	6.0%	-30.2	·	·	-3.1%
COc1ccccc1NC(=O)COC(=O)c1cc([N+](=O)[O-])ccc1N1CCCC1	?	-29.9	·	·	12.6µM*
CC(C)COc1ccc(C(=O)N[C@@H](CC(C)C)C(=O)O)cc1	·	·	26.8%	·	·
COc1cc(CNC2CCCC2)cc(Cl)c1OCc1ccccc1Cl	?	?	10.3µM*	?	?
C=CCn1cccc(C(=O)Nc2ccc(OCC)cc2)c1=O	0.4%	-62.7*	-47.6%[46.1 µM]	?	11.2µM*
SMILES	FMDV inh	HCMV inh	Marburg entry inh	Lassa entry inh	HCV inhibitor
O=C(COCc1cc(-c2ccc(F)cc2)on1)Nc1cc(Cl)ccc1O	-20.0%	8.7	3.0%[46.1 µM]	-9.6%[46.1 µM]	·
O=c1cc(-c2cccc(F)c2)[nH]c2ccccc12	-9.1%	-76.8*	?	?	3.9%[8.37 µM]
COc1cccc(C2/C(=C(/O)c3ccc4c(c3)OCO4)C(=O)C(=O)N2CCN2CCOCC2)c1 (centres undefined)	5.6%	-61.8*	·	·	4.2%
COc1cccc2c1-c1c(O)cccc1C2=O	-8.7%	-2.9	·	·	1.0%
COc1cc2nc(CN3CC=C(c4ccccc4)CC3)[nH]c(=O)c2cc1OC	-11.2%	-98.8*	15.9%[46.1 µM]	?	3.55µM*
Cc1ccc(NC(=O)c2cccc(S(=O)(=O)N(C)c3ccccc3)c2)cc1S(=O)(=O)N1CCOCC1	?	-70.1*	?	?	3.98µM*
Clc1cnc(Oc2ccc(Oc3ncc(Cl)cc3Cl)cc2)c(Cl)c1	-10.4%	-24.5	1µM*!	?	22.8%
CCN1CCCC1CNC(=O)c1ccc(Sc2ccc(F)cc2)c([N+](=O)[O-])c1 (centres undefined)	-7.7%	-18.0	6.31µM*	·	6.31µM*
COc1ccc(NC2=C(NC(C)=O)C(=O)c3ccccc3C2=O)cc1	0.0%	-67.3*	?	?	?
Cc1ccc([N+](=O)[O-])cc1S(=O)(=O)NCCc1c(C)[nH]c2ccccc12	10.8%	-6.2	-3.4%	-16.4%	-10.8%
FC(F)(F)c1ccc2c(c1)n(Cc1ccccc1)c1[n+]2CCCCC1	-20.5%	-65.8*	-3.4%	-13.0%	9.4%
Nc1ncnc2n[nH]c(Nc3ccc(F)cc3)c12	-23.5%	·	-11.2%	1.6%	·
COc1ccc(-c2nn(-c3ccccc3)cc2C(=O)NC(=S)N2CCOCC2)cc1OC	18.9%	-96.5*	·	·	-2.4%
Cc1cccc(C)c1-n1nnnc1C(=O)c1cccnc1	·	21.9	·	·	·
O=C(CSc1ncc(-c2ccccc2)[nH]1)Nc1cccc(C(F)(F)F)c1	18.5%	-34.4	24.6%[46.1 µM]	9.9%[46.1 µM]	·
C=C1C(=O)O[C@@H]2[C@H]1CC[C@H](C)[C@]1(O)CCC(=O)[C@@]21C	-21.0%	-67.5*	·	·	?
c1ccc(-c2noc(-c3ccc4ccccc4c3)n2)nc1	3.98µM*	·	1.64µM*	0.291µM*	?
CCOC(=O)N1CCN(C(=O)c2ccc3c(c2)ncn3C2CCCC2)CC1	·	-61.9*	0.2%	5.4%	21.6%
CCc1ccc(/C=N/Nc2ncnc3nc[nH]c23)cc1	-25.7%	35.7	?	7.94µM*	10.0%
CCN1/C(=C/c2ccc3cc(C)ccc3[n+]2CC)Sc2cc(C)ccc21	?	-99.7*	·	·	2.51µM*

Screens (PubChem BioAssay)
